Screens from PubChem BioAssay.
CYP2C9 act = CYP2C9 (human) activation; recombinant CYP2C9, luciferin-H conversion, luminescence; hits give high values; factor 1 = untreated enzyme, 0 = blocked; activation factor at 5 µM; hit rate 1.4% among 96,000; AID 1024;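 active = activation factor of 2 or more for CYP2C9 at a 5 µM dose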
CYP2C19 activ = increases human CYP2C19 enzyme activity; AID 1025; activation factor at 5 µM; 96,000 tested, under 10 active; P33261; recombinant CYP2C19, luciferin-H EGE luminescence; hits give high values; 0 = fully inhibited enzyme, 1 = untreated enzyme;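 active = activation factor of at least 2 at 5 µM in the primary screen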
CYP2C19 inhib = blocks human cytochrome P450 2C19; P33261; CYP2C19 Supersomes, luciferin-H EGE luminescence, 30 min; inhibition, % at 5 µM; hit rate 21% among 96,000;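 active = CYP2C19 inhibition above a set limit at 5 µM in the primary screen, cut at about 50% in these data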
CYP2C9 inhib = human CYP2C9 inhibition; AID 777; inhibition, % at 5 µM; CYP2C9 Supersomes, luciferin-H conversion, luminescence; hit rate 20% among 96,000; P11712;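 active = blocking of liver enzyme CYP2C9 beyond about 50% at 5 µM, limit read from the data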
Cav32 inh = human Cav3.2 channel inhibition, primary screen | O95180 | Cav3.2-expressing cells, Fluo-4 calcium fluorescence FDSS; hits give low values | B-score at 10 µM | hit rate 4% among 100,000;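 active = single-dose well whose peak fluorescence ratio is a statistical outlier from its plate by either plate-standardised score or position-corrected B-score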
Hits are given with their value; – = inactive; · = no result given. Hits are enriched below; roughly 27% of the tested compounds scored in any of these assays.

SMILES	CYP2C9 act	CYP2C19 activ	CYP2C19 inhib	CYP2C9 inhib	Cav32 inh
O=C(Nc1ccccc1)N(CCN1CCOCC1)Cc1cccc(Cl)c1	–	–	79.4	84.4	·
Cc1cc(NCCN2CCOCC2)n2nc(C)c(-c3ccc(Cl)cc3)c2n1	–	–	–	56.6	–
Cc1ccc(NC(=O)CCC(=O)NNC(=O)c2cccc([N+](=O)[O-])c2)cc1C	–	–	–	–	–
COc1ccc(CNC(=O)c2cnc3cc(C)ccn3c2=O)cc1	–	–	62	–	–
CCOCCSc1nnc2nc(C)cc(C)n12	–	–	–	–	–
CC(NC(=O)CSc1ncccn1)c1ccccc1 (stereo not drawn)	–	–	78	–	–
COc1cccc(CN2CCN(C(=O)c3cccs3)CC2)c1OC	–	–	–	–	–
CC(C)(C)c1ccc(OCC(=O)NCc2ccco2)c(Br)c1	–	–	–	76	–
COCCNC(=O)c1ccc2c(c1)S(=O)(=O)c1ccccc1C2=O	·	·	·	·	–
O=C(O)Cc1ccc(C(=O)c2ccccc2F)s1	–	–	50.2	–	–
CCOC(=O)c1cc(CN2CCOCC2)oc1-c1ccccc1	–	–	–	–	–
O=C(CCN1CCOCC1)c1ccc2c(c1)OCCO2	·	·	·	·	–
CCCCN(CCCNC(=O)c1c(C)cc(=O)oc1C)c1ccccc1	–	–	51	90	–
N#CCCn1c(SCC(=O)NCCc2ccc(F)cc2)nc2ccccc21	–	–	82	–	–
Cc1noc(C)c1C(=O)OCC(=O)Nc1cc(Cl)ccc1Oc1ccccc1	–	–	–	63	–
CCCCSc1nnc(-c2ccc(C)cc2)n1C	–	–	–	–	–
Cc1ccc(S(=O)(=O)N(Cc2nccn2C)C(C)C)cc1	–	–	–	–	–
Cc1ccc(S(=O)(=O)NCC(=O)OC2CCOC2=O)cc1 (stereo not drawn)	–	–	–	–	–
Cc1ccc(CNC(=O)CNS(=O)(=O)c2cccc3nsnc23)cc1	–	–	–	52	·
CC(C)(CNc1ccc([N+](=O)[O-])cc1Cl)CNS(C)(=O)=O	–	–	54.6	–	–
Cc1ccc2oc3c(c(=O)c2c1)C(c1cccs1)N(CCCN(C)C)C3=O (stereo not drawn)	–	–	–	–	–
CCOC(=O)C1=C(C)NC(=O)NC1c1cc(C)sc1C (stereo not drawn)	–	–	–	–	–
O=C(CCS(=O)(=O)c1cccs1)Nc1ccc(C(=O)NCc2ccccc2)cc1	–	–	77.7	60.2	–
C/C=C/c1cc(OC)c2c(c1)[C@H](C)[C@@H](c1ccc(O)c(OC)c1)O2	·	·	·	·	–
C/C(Nc1ccccc1)=C(/C#N)C(N)=O	–	–	–	–	–
SMILES	CYP2C9 act	CYP2C19 activ	CYP2C19 inhib	CYP2C9 inhib	Cav32 inh
CCCCCCn1c(COc2ccccc2F)nnc1SCC(=O)N1c2ccccc2NC(=O)C1(C)C	–	–	–	–	-5.9
COC(=O)[C@@]1(Cc2ccc(OC)cc2)[C@H]2c3cc(C(=O)N(C)C)[nH]c3C[C@H]2CN1C(=O)c1ccccc1	·	·	·	·	–
CCSc1nnc(N(CCC#N)CCC#N)s1	–	–	–	–	–
O=C(C1CCC1)N1CCN(Cc2ccccc2)CC1	–	–	93	–	–
COc1ccc(C(=O)Cn2c(N3CCOCC3)nc3ccccc32)cc1OC	–	–	–	–	·
COc1ccc(-n2c(Cc3cccn3C)nnc2SCC(=O)NCc2ccccc2Cl)cc1	–	–	–	–	–
COc1cc(OC)cc(-n2nnnc2SCC(=O)N2CCCc3ccccc32)c1	–	–	–	–	–
N#CC(c1ccc(Cl)cc1)(c1ncc(C(F)(F)F)cc1Cl)N1CCOCC1 (stereo not drawn)	–	–	–	–	·
CCOc1ccc(C2C=C(c3ccc(C)cc3)Nc3nnnn32)cc1 (stereo not drawn)	–	–	83.4	83.9	–
CO/N=C(/CS(=O)(=O)Cc1ccccc1Cl)c1ccc(Cl)cc1Cl	–	–	52.4	–	–
O=C(Cc1ccccc1F)Nc1nc(-c2cccs2)cs1	–	–	94	99	-9.6
c1ccc2c(CNCCN3CCOCC3)cccc2c1	–	–	–	–	·
CCOC(=O)c1ccccc1NC(=O)CSc1nnnn1C1CCCCC1	–	–	–	72.3	–
COc1cc(S(=O)(=O)N2CCC(c3nc4ccccc4s3)CC2)ccc1S(=O)(=O)NC1CCCC1	·	·	·	·	–
Cc1ccccc1C(=O)NNC(=S)NC(=O)COc1ccccc1	–	–	55.3	88.9	–
O=C(O)CCCCCNCc1ccncc1	–	–	–	–	–
S=C(c1ccc(-c2ccccc2Cl)o1)N1CCOCC1	–	–	–	–	–
CCOC(=O)N1CCN(C(=O)c2cnn(-c3ccccc3)c2NC(=O)c2ccccc2F)CC1	–	–	–	–	–
COc1ccc(C2C(C#N)=C(N)OC3=C2C(=O)CC(C)(C)C3)c([N+](=O)[O-])c1OC (stereo not drawn)	–	–	–	71	–
O=C(c1ccc2c(c1)OCCO2)C1CCN(C(=O)c2ccc(F)cc2)CC1	–	–	72	50	–
CC1=CC(c2ccccc2)n2nc(NS(=O)(=O)c3ccc(C)cc3)nc2N1 (stereo not drawn)	–	–	–	–	–
CCOc1ccc2nc3c(cc2c1)CN(CCOC)C(=NC)S3	·	·	·	·	–
CC1CCC(NC(=O)CN2CCC(n3nnc4cc(F)ccc43)CC2)CC1 (stereo not drawn)	–	–	–	–	–
O=C(CCNc1ccc(F)cc1)c1cccc([N+](=O)[O-])c1	–	–	56	–	–
O=C(/C=C/c1ccccc1)CC(O)(c1ccccc1)C(F)(F)F (stereo not drawn)	–	–	64.6	–	–
SMILES	CYP2C9 act	CYP2C19 activ	CYP2C19 inhib	CYP2C9 inhib	Cav32 inh
COc1cccc(NC(=O)N2CCN(c3cccc(C)c3C)CC2)c1	2	–	–	–	-7
CCCN1CCC(NC(=O)Nc2ccc(F)cc2F)CC1	–	–	–	–	–
CC(C)C(O)(C#CCN1CCCC1)c1ccccc1 (stereo not drawn)	–	–	50.1	–	–
Cc1ccc(C(=O)Nc2cccc(N(C)S(C)(=O)=O)c2)cc1S(=O)(=O)Nc1ccccc1	–	–	–	71.7	–
CC(C)CCNC(=O)CN(Cc1ccc2c(c1)OCO2)C(=O)CCC(=O)Nc1ccccn1	–	–	–	–	–
N#Cc1ccc(C(=O)Nc2ccc(N3CCN(C(=O)c4ccco4)CC3)cc2)c(F)c1	–	–	–	–	–
O=c1c2ccccc2nnn1CSc1nnc(C2COc3ccccc3O2)n1-c1ccccc1 (stereo not drawn)	–	–	87	90	-6.1
CC(C)OC(=O)CC(=O)CSc1nc2c(cc1C#N)CCCCC2	–	–	73	87	–
COc1cc(S(=O)(=O)NC2CCCC2)ccc1F	–	–	89.7	–	–
Cc1cnc(NC(=O)CSc2ncn(-c3ccccc3)n2)s1	·	·	·	·	–
O=C(Nc1ccc2c(c1)OCO2)c1cccc(Cl)c1	–	–	70	–	–
CC(=NCc1cccnc1)C1=C(O)c2ccccc2C1=O	–	–	–	–	–
COc1cc(CNC(=O)c2ccc(Cn3nc(C)c(Cl)c3C)o2)cc(OC)c1	–	–	62	–	–
Cc1cc(C(=O)CSc2n[nH]c(N)n2)c(C)n1-c1cccc(F)c1	–	–	90	52	–
